Reference: PubChem BioAssay (EPA / NIEHS)
Values joined by “and” are separate entries in the source; they are usually repeats but may differ in a detail not shown here. Equal values may be shown once. Inconclusive results are not listed. Some structures have more than one record in an assay (separate samples or runs), and their calls can disagree. Active and inactive are the calls of the source. The calls were made as follows, unless noted: active = hit-call score of the fitted dose curve at least 0.9, where 1 is the maximum; inconclusive = response in the unintended direction; inactive = score below 0.9.

Tests used:
[1] = molecular target: Nuclear receptor subfamily 1 group I member 2 (Homo sapiens) (UniProt O75469); test: NVS_NR_hPXR: NovaScreen (NVS) Nuclear Receptor Binding Assay for human Pregnane X Receptor (PXR) (AID 2283365);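 also: a drop in FRET signal versus DMSO baseline means the compound binds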
Method in brief: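 Human PXR protein, cell-free; compound added, incubated 2 h, TR-FRET read. Signal decrease vs DMSO = binding. Screened 25 uM duplicate, actives re-run as dilution series.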

[2] = molecular target: Estrogen receptor beta (Homo sapiens) (UniProt Q92731); test: OT_ER_ERbERb_1440: Odyssey Thera (OT) 24-hour HEK293T Protein-Complementation Assay for Estrogen Receptor-beta/-beta Homodimer (AID 2283380);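 also: fluorescence gain from ER beta LBD homodimer complementation read by laser scanning cytometry; scored as signal increase over DMSO baseline for both agonists and antagonists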
Sequence of Estrogen receptor beta (Homo sapiens) (Q92731 whole entry, looked up, the tested form may be a part): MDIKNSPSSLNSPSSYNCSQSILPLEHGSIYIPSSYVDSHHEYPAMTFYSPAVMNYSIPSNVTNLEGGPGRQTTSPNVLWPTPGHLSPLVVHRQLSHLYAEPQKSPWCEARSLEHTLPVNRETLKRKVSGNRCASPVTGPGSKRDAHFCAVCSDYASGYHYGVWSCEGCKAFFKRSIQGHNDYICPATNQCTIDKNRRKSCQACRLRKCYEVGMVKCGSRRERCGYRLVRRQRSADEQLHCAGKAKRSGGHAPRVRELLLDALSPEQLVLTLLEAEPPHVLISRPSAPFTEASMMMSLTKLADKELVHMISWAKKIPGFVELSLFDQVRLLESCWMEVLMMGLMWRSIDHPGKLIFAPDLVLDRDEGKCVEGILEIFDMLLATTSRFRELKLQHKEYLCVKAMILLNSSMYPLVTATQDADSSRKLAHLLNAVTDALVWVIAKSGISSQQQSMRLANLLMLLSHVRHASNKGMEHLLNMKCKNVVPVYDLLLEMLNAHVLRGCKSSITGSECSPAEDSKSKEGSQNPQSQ
Method in brief: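 HEK293T cells stably expressing human ER-beta LBD (aa 310-547) PCA homodimer pair, dosed 24 h; formaldehyde-fixed, Draq5-stained. Readout: increase in nuclear (agonist) or nuclear plus cytoplasmic (antagonist) fluorescence intensity versus DMSO, gain-of-signal fitting.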

[3] = molecular target: Estrogen receptor (Homo sapiens) (UniProt P03372); test: OT_ERa_GFPERaERE_0480: Odyssey Thera (OT) 8-hour HeLa Transcription Induction Assay for Estrogen Receptor (AID 2283381; active = hit-call score of the fitted dose curve at least 0.9, where 1 is the maximum; inactive = score below 0.9)
Method in brief: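 Fluorescence microscopy with high-content image analysis measures ERE-driven GFP induction in HeLa cells at 8 h post-dose. Increases fitted against DMSO baseline.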

[4] = molecular target: Estrogen receptor (Homo sapiens) (UniProt P03372); test: OT_ERa_GFPERaERE_0120: Odyssey Thera (OT) 2-hour HeLa Transcription Induction Assay for Estrogen Receptor (AID 2283382)
Method in brief: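 Fluorescence-microscopy images of the GFP-ERα/ERE reporter, scored by high-content image algorithms, give the readout. HeLa exposure lasted 2 h, and only signal increase over DMSO was fitted.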

[5] = molecular target: Glucocorticoid receptor (Homo sapiens) (UniProt P04150); test: NVS_NR_hGR: NovaScreen (NVS) Nuclear Receptor Binding Assay for human Glucocorticoid Receptor (GR) (AID 2283363);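 as to AC50: activity is loss of specific radioligand binding signal relative to DMSO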
Sequence of Glucocorticoid receptor (Homo sapiens) (P04150 whole entry, looked up): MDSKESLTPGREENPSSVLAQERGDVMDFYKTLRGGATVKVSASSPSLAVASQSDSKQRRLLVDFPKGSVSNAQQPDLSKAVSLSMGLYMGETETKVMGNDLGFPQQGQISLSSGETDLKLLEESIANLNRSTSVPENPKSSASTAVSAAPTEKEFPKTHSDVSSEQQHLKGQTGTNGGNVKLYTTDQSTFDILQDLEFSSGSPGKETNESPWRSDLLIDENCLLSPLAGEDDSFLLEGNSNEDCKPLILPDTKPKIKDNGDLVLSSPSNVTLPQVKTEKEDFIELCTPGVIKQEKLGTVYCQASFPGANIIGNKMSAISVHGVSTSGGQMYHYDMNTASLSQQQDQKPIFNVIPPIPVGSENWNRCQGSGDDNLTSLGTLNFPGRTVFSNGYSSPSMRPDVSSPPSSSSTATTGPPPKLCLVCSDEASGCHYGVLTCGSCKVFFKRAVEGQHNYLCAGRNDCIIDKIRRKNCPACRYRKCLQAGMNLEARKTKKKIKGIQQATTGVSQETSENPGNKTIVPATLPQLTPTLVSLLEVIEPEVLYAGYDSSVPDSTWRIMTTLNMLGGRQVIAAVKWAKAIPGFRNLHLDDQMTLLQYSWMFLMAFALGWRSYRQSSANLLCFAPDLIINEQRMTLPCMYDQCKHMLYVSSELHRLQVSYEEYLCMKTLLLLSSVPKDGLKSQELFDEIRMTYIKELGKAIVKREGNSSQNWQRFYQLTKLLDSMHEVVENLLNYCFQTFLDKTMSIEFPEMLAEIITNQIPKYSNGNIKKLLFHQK
Method in brief: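 Single-readout cell-free binding: radioligand plus extracted receptor, 16-hour dosing, filter radiodetection; 25 uM duplicate primary, concentration series secondary.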

[6] = molecular target: human Dopamine Transporter (DAT), SLC6A3 (gene 6531) (UniProt Q01959); test: NVS_TR_hDAT: NovaScreen (NVS) Transporter Assay for human Dopamine Transporter (DAT) (AID 2283374);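 also: activity means loss of bound radioligand signal relative to DMSO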
Sequence of human Dopamine Transporter (DAT), SLC6A3 (gene 6531) (Q01959 whole entry, looked up): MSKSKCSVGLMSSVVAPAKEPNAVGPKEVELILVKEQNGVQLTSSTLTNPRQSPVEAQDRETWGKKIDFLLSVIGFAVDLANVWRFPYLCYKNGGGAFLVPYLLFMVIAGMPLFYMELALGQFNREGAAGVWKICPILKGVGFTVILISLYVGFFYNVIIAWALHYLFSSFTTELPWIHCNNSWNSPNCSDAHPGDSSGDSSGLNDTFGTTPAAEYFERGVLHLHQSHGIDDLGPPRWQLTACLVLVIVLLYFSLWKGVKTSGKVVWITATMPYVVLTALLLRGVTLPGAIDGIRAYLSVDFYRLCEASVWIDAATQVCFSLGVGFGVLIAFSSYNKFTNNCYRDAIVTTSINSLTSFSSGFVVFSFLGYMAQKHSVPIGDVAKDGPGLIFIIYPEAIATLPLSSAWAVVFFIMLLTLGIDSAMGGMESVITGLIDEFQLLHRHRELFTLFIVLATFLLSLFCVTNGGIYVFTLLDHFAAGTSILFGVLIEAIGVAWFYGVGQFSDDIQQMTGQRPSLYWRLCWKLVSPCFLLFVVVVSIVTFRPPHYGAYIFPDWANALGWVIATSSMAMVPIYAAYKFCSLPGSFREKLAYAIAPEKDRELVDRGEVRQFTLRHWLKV
Method in brief: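 Extracted human SLC6A3 protein incubated 1 h with radioligand and test chemical; bound fraction separated on filters and counted. Single 25 uM duplicate screen preceded concentration-response follow-up; positive and negative controls on every plate.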

[7] = molecular target: human Norepinephrine Transporter (NET), SLC6A2 (gene 6530) (UniProt P23975); test: NVS_TR_hNET: NovaScreen (NVS) Transporter Assay for human Norepinephrine Transporter (NET) (AID 2283377);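 also: cell-free membrane protein extracted from CHO cells expressing human NET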;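 as to AC50: displacement of radioligand from human NET seen as loss of scintillation signal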
Sequence of human Norepinephrine Transporter (NET), SLC6A2 (gene 6530) (P23975 whole entry, looked up): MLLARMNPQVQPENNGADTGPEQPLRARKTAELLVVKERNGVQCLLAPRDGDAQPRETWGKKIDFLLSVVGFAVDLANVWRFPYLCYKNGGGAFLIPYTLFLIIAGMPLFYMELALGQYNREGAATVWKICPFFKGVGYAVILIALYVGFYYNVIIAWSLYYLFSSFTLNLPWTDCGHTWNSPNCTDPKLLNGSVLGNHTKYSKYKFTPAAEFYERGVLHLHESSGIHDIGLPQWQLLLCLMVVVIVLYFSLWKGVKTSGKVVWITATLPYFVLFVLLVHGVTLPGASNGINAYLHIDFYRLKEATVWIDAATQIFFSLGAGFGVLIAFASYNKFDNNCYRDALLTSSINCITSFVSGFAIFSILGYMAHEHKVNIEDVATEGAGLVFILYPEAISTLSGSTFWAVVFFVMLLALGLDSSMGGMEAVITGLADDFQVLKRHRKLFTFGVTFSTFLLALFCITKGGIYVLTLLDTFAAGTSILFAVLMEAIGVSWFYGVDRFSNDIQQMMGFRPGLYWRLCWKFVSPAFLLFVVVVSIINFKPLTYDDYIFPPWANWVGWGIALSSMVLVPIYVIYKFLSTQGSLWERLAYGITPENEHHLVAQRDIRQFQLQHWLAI
Method in brief: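 In this cell-free binding screen, chemicals at 25 uM (duplicate) compete with a radioligand for CHO-derived human NET over 1 hour, with filter-based radiodetection.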

[8] = molecular target: Bile acid receptor (Homo sapiens) (UniProt Q96RI1); test: OT_FXR_FXRSRC1_0480: Odyssey Thera (OT) 8-hour HEK293T Protein-Complementation Assay for Farnesoid X receptor/SRC-1 Co-activator (AID 2283383)
Sequence of Bile acid receptor (Homo sapiens) (Q96RI1 whole entry, looked up): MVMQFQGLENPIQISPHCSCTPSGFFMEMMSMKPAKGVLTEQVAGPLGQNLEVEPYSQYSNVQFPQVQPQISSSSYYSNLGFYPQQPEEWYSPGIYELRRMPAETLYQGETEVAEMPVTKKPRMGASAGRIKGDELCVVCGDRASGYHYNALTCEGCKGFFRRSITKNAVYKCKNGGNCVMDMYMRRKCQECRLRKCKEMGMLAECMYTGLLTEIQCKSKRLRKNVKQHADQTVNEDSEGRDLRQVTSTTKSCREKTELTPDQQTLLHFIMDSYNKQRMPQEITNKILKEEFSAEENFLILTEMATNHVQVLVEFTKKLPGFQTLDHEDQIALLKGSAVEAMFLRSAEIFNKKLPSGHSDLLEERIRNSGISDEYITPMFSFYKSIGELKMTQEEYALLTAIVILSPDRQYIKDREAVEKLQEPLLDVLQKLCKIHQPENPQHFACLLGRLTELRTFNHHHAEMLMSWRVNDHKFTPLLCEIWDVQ
Method in brief: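 Binding of FXR to coactivator SRC-1 was read as fluorescence from a reconstituted split reporter in HEK293T cells, 8 h after chemical addition. Only increases in signal versus DMSO were fit.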

[9] = molecular target: Peroxisome proliferator-activated receptor gamma (Homo sapiens) (UniProt P37231); test: NVS_NR_hPPARg: NovaScreen (NVS) Nuclear Receptor Binding Assay for human Peroxisome Proliferator-activated Receptor gamma (PPARg) (AID 2283370)
Sequence of Peroxisome proliferator-activated receptor gamma (Homo sapiens) (P37231 whole entry, looked up): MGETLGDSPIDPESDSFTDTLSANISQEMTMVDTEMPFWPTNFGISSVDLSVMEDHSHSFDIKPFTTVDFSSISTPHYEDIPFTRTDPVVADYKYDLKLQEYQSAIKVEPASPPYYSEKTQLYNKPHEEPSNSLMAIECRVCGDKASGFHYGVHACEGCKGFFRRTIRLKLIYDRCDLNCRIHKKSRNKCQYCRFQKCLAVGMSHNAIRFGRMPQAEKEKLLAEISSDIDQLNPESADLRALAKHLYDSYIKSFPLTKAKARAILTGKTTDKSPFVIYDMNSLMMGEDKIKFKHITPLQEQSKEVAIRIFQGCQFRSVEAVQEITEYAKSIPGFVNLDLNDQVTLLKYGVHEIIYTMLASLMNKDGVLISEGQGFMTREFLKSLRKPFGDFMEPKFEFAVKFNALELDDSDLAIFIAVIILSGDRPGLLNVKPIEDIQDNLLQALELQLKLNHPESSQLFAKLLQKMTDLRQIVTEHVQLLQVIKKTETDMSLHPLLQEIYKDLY
Method in brief: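 Chemicals were tested first in duplicate at 25 uM, then in concentration series if active. Binding to cell-free PPARg protein was measured by fluorescence polarization after 2 h, with loss of signal scored against DMSO.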

[10] = molecular target: Agonist Androgen Response Element (ARE), AR (gene 367) (UniProt P10275); test: OT_AR_ARELUC_AG_1440: Odyssey Thera (OT) 24-hour CHO-K1 Luciferase Assay for Agonist Androgen Response Element (ARE) (AID 2283379)
Method in brief: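 Luminescence increase above DMSO, read after a 24 h compound treatment of CHO-K1 cells expressing an androgen response element luciferase reporter, gives the single primary endpoint; concentration-response fitting used the positive direction.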

[11] = molecular target: human Thyroid Receptor Alpha (TRa), THRA (gene 7067) (UniProt P10827); test: NVS_NR_hTRa_Antagonist: NovaScreen (NVS) Nuclear Receptor Binding Assay for human Thyroid Receptor Alpha Antagonism (TRa) (AID 2283362);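 also: activity is loss of signal relative to DMSO baseline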
Sequence of human Thyroid Receptor Alpha (TRa), THRA (gene 7067) (P10827 whole entry, looked up): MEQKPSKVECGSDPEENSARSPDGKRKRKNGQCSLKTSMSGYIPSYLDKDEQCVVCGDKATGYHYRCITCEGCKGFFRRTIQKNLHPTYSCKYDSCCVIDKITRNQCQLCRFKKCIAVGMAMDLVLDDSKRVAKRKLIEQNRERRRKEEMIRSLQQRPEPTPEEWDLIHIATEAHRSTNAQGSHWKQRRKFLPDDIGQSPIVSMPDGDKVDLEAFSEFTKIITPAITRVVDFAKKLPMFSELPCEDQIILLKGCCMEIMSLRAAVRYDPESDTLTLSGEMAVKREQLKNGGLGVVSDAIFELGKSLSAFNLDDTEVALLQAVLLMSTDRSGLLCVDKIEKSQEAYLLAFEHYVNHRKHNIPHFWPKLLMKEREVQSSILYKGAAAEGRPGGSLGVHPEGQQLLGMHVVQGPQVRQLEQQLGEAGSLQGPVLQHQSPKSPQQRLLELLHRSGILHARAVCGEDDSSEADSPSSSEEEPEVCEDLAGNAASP
Method in brief: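 Extracted protein, cell-free; 1 h incubation after dosing; AlphaLISA chemiluminescence binding readout. DMSO = baseline/neg ctrl; signal loss = activity. Primary: duplicate, 25 uM; secondary: conc. series on actives.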

[12] = molecular target: mouse Estrogen Receptor alpha (Era), Esr1 (gene 13982) (UniProt P19785); test: NVS_NR_mERa: NovaScreen (NVS) Nuclear Receptor Binding Assay for mouse Estrogen Receptor alpha (Era) (AID 2283378);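 also: hit means loss of bound radioligand signal relative to DMSO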
Sequence of mouse Estrogen Receptor alpha (Era), Esr1 (gene 13982) (P19785 whole entry, looked up): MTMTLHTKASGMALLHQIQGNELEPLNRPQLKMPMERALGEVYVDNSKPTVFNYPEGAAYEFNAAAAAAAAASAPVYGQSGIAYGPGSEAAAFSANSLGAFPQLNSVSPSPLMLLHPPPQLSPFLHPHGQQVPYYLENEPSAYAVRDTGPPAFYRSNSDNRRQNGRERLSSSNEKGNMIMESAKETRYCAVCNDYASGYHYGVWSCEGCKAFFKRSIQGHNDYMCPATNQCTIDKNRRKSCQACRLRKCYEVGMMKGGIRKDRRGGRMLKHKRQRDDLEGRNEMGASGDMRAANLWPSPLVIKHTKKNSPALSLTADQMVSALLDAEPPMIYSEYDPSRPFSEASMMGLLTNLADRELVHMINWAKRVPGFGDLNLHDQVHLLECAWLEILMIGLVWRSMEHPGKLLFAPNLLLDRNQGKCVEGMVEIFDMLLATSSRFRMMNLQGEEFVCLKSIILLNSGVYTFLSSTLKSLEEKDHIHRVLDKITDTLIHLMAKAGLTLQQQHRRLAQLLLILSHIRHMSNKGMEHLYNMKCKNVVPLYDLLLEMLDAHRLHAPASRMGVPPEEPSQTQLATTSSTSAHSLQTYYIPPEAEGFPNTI
Method in brief: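 Extracted mouse Era incubated with tritiated or iodinated radioligand plus test chemical, 18 h. Bound fraction separated on filters, counted by scintillation. DMSO = negative control/baseline; duplicate single-point at 25 uM, then concentration-response follow-up.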

[13] = molecular target: human Adenosine Transporter (Adot), SLC29A1 (gene 2030) (UniProt Q99808); test: NVS_TR_hAdoT: NovaScreen (NVS) Transporter Assay for human Adenosine Transporter (Adot) (AID 2283368)
Method in brief: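 Binding displacement on U937 extracted protein, read 1 h post-dose by filtration and scintillation counting. Primary duplicate test at 25 uM, then singleton concentration series with 50 uM top; DMSO baseline.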

[14] = test system: guinea pig Dopamine Transporter (DAT), gene 100714898; test: NVS_TR_gDAT: NovaScreen (NVS) Transporter Assay for guinea pig Dopamine Transporter (DAT) (AID 2283369);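 also: active compounds lower bound radioligand signal relative to DMSO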
Method in brief: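 Scintillation counts of filter-retained radioligand report binding to guinea pig striatal membranes after 2 h. Activity scored as signal loss relative to DMSO, first at 25 uM in duplicate, then in concentration series to 50 uM.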

[15] = molecular target: human Serotonin Transporter (SERT), SLC6A4 (gene 6532) (UniProt P31645); test: NVS_TR_hSERT: NovaScreen (NVS) Transporter Assay for human Serotonin Transporter (SERT) (AID 2283372)
Method in brief: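 Human platelet membrane preparation; displacement of radioligand from serotonin transporter measured after 1 h by filtration and scintillation counting. Single 25 uM duplicate screen, then concentration series for actives, with DMSO as negative baseline.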

[16] = test system: rat Norepinephrine Transporter (NET), gene 83511; test: NVS_TR_rNET: NovaScreen (NVS) Transporter Assay for rat Norepinephrine Transporter (NET) (AID 2283373)
Method in brief: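 Competitive radioligand displacement at the rat NET using forebrain membrane preparations, 1 h incubation, filter-based scintillation readout. Primary testing in duplicate at a single 25 uM concentration; confirmed actives retested across concentrations.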

[17] = molecular target: rat Serotonin Transporter (SERT), Slc6a4 (gene 25553) (UniProt P31652); test: NVS_TR_rSERT: NovaScreen (NVS) Transporter Assay for rat Serotonin Transporter (SERT) (AID 2283375)
Method in brief: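 Filtration-based radiodetection quantified loss of specific radioligand binding in rat forebrain membranes after 1 hour of chemical exposure, relative to DMSO. Chemicals were first tested in duplicate at 25 uM.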

[18] = molecular target: Norway rat Vesicular Monoamine Transporter (VMAT2), neurotransmitter transporter, Slc18a2 (gene 25549) (UniProt Q01827); test: NVS_TR_rVMAT2: NovaScreen (NVS) Transporter Assay for Norway rat Vesicular Monoamine Transporter (VMAT2), neurotransmitter transporter (AID 2283376);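 also: actives lower the bound radioligand signal below the DMSO level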
Method in brief: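 Binding endpoint from rat forebrain tissue, cell-free; 1 h incubation; filtered radioligand counted; 25 uM duplicate primary then dose series; DMSO negative control.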

[19] = molecular target: guinea pig Sigma Receptor, Non-selective Binding, SIGMAR1 (gene 100135589) (UniProt Q60492); test: NVS_OR_gSIGMA_NonSelective: NovaScreen (NVS) Nuclear Receptor Binding Assay for guinea pig Sigma Receptor, Non-selective Binding (AID 2283367)
Sequence of guinea pig Sigma Receptor, Non-selective Binding, SIGMAR1 (gene 100135589) (Q60492 whole entry, looked up): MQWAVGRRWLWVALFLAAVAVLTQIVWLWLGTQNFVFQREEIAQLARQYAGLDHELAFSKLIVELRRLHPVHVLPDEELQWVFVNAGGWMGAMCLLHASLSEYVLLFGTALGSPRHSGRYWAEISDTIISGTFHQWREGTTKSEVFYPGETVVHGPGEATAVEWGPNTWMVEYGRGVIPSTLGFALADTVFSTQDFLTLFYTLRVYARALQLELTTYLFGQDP
Method in brief: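 Test chemicals were screened in duplicate at 25 uM, then in concentration series if active, against radioligand binding to guinea pig brain membranes; filtration and scintillation counting at 1 h measured remaining bound ligand.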

[20] = molecular target: rat Androgen Receptor (AR), Ar (gene 24208) (UniProt P15207); test: NVS_NR_rAR: NovaScreen (NVS) Nuclear Receptor Binding Assay for rat Androgen Receptor (AR) (AID 2283366)
Method in brief: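 Actives from a duplicate single-concentration (25 uM) primary run went on to concentration series. Displacement of radioligand was counted by filtration and scintillation, 18 h post-dose, using prostate extracts from testosterone-pretreated rats, with DMSO as baseline.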

Measured: AC50

CC(C#N)CCC#N (stereo unspecified)
inactive: [1] | [2] | [3] | [4]

Cn1sc(Cl)cc1=O
inactive: [5] | [6] | [2] | [3] | [8]
active: [7] 1.59 µM

CC(C)(c1ccc(OCC2CO2)cc1)c1ccc(OCC2CO2)cc1 (stereo unspecified)
inactive: [5] | [9] | [10] | [2] | [3] | [4]

Oc1cccc2cccnc12
inactive: [1] | [2] | [8]
active: [11] 5.52 µM

CCOP(=S)(OCC)Oc1nc(Cl)c(Cl)cc1Cl
inactive: [1] | [9] | [12] | [10] | [2] | [3]
active: [8] 35.1 µM

Clc1ccc(C2(Cn3cncn3)CC(Br)CO2)c(Cl)c1 (stereo unspecified)
active: [5] 6.23 µM | [1] 19.8 µM
inactive: [11] | [9] | [2] | [3] | [4] | [8]

C[C@H]1CCCC(=O)CCC/C=C/c2cc(O)cc(O)c2C(=O)O1
active: [1] 0.969 µM | [9] 2.15 µM | [2] 0.0449 µM | [3] 0.103 µM | [4] 0.0915 µM

O=C(Nc1ccc2[nH]ccc2c1)c1cc2cc(F)ccc2n1Cc1cccc(F)c1
inactive: [1] | [2] | [3] | [8]

CCC[CH2][Sn]([CH2]CCC)([CH2]CCC)[O]C(=O)c1ccccc1
active: [1] 14.6 µM | [9] 1.83 µM
inactive: [9] | [12] | [3]

[O-][Cl+2]([O-])O
inactive: [1] | [2] | [3] | [4] | [8]

Fc1ccc(C2(Cn3cncn3)OC2c2ccccc2Cl)cc1 (stereo unspecified)
active: [2] 19.2 µM
inactive: [1] | [12] | [3] | [8]

C1CCC(NC2CCCCC2)CC1
inactive: [1] | [3] | [4]

OCc1ccco1
inactive: [1] | [2] | [3] | [8]

C=C(C)C(=O)[O][Sn]([CH2]CCC)([CH2]CCC)[CH2]CCC
inactive: [1] | [2] | [3]
active: [5] 1.15 µM | [13] 36.7 µM | [14] 19.9 µM | [9] 1.62 µM | [15] 8.9 µM | [16] 25 µM | [6] 2.82 µM | [17] 4.15 µM | [18] 4.76 µM | [7] 0.376 µM | [12] 9.68 µM

C[C@]12CCC(=O)C[C@@H]1CC[C@@H]1[C@@H]2CC[C@]2(C)[C@@H](O)CC[C@@H]12
active: [19] 5.71 µM | [2] 6.06 µM and 8.11 µM and 7.61 µM
inactive: [1] | [2]

CC(C)(OO)c1ccccc1
inactive: [5] | [9] | [7]
active: [3] 35.3 µM

CC(C)(c1ccccc1)c1ccc(O)c(C(C)(C)c2ccccc2)c1
inactive: [11] | [1] | [6] | [7] | [12] | [2] | [3]

CC1(C)Cc2cccc(O)c2O1
inactive: [1] | [2] | [3] | [4]

CC(=O)[O][Hg][c]1ccccc1
active: [1] 5.37 µM | [13] 11.8 µM | [6] 12.4 µM | [7] 0.212 µM | [3] 4.11 µM | [4] 12 µM
inactive: [10] | [2]

C[C@]12CC[C@H](O)CC1=CC[C@@H]1[C@@H]2CC[C@]2(C)C(=O)CC[C@@H]12
active: [12] 2.17 µM | [2] 3.34 µM
inactive: [1]

NNC(=S)NN
inactive: [1] | [2] | [3] | [4]
active: [11] 25.4 µM | [12] 0.0993 µM

CCN(CC)C(=O)Cl
inactive: [20]

O=C1C2(Cl)C3(Cl)C4(Cl)C(Cl)(Cl)C5(Cl)C3(Cl)C1(Cl)C5(Cl)C24Cl (stereo unspecified)
inactive: [11] | [1] | [20] | [9] | [10]
active: [5] 841 nM and 992 nM and 186 nM | [7] 1.57 µM and 1.82 µM and 869 nM | [8] 10.7 µM

Clc1ccc(COC(Cn2ccnc2)c2ccc(Cl)cc2Cl)cc1 (stereo unspecified)
inactive: [11] | [12] | [2]
active: [5] 2.3 µM | [1] 9.83 µM | [20] 6.9 µM | [3] 63.8 µM

CCC(=O)C(CC(C)N(C)C)(c1ccccc1)c1ccccc1 (stereo unspecified)
inactive: [10] | [2] | [3] | [4] | [8]
active: [19] 2.1 µM | [16] 11.3 µM | [17] 0.0639 µM | [7] 5.61 µM

CCC[CH2][Sn]([Cl])([Cl])[Cl]
inactive: [9] | [3] | [4] | [8]

CCOC(=O)/C=C(C)/C=C/C[C@@H](C)CCCC(C)C
active: [19] 11 µM
